Test results reported in PubChem BioAssay AID778 (Sanford-Burnham Center for Chemical Genomics, 2007).
Screen size: about 96,000 compounds; about 20,000 (21%) were called active. Only a sample is shown. Values without a mark were called inactive.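 Rule for the calls: active = CYP2C19 inhibition above a set limit at 5 µM in the primary screen (cut at about 50% in these data); inactive = the rest.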

Each compound was assayed against Cytochrome P450 2C19 (Homo sapiens) (UniProt P33261) (assay: blockers of cytochrome P450 2C19 activity – biochemical, luminescence, ADME assay, primary screen (AID 778;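 note: plate controls were negative control wells for no effect and 2.5 mM tranylcypromine positive control for full effect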)). Details: CYP2C19 Supersomes, luciferin-H EGE luminescence, 30 min; at 5 µM; active compounds read high.
Chain of Cytochrome P450 2C19 (Homo sapiens) (P33261 whole entry, looked up): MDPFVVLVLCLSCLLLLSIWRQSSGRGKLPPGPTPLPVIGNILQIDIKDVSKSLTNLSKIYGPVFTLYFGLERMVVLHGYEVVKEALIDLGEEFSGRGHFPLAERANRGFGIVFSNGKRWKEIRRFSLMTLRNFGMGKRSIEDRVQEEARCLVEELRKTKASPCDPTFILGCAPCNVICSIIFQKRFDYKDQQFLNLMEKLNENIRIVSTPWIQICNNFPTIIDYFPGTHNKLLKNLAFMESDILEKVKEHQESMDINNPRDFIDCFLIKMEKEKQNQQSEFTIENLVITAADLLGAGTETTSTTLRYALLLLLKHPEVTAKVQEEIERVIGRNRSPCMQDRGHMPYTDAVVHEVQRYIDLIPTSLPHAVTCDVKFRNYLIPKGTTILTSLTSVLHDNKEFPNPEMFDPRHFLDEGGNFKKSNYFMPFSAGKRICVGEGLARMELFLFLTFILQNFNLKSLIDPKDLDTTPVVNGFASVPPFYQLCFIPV
`CC(C)(C)c1cc2cccnc2n1Cc1cccc(F)c1` showed an inhibition of 14.8%. `CN1CCN(Cc2nc3c(c(=O)n(C)c(=O)n3C)n2Cc2cccc3ccccc23)CC1` showed an inhibition of -17.1%. In the case of `CCc1nnc(NC(=O)c2ccc(S(=O)(=O)NC3CCCCC3)cc2)s1`, the inhibition is reported as 14.5%. With `Cc1cc(=O)n2nc(N3CCCC3C(=O)NCCCN3CC(C)CC(C)C3)sc2n1` (stereo not given) the inhibition was 2.4%. With `O=C(CC(Cc1ccccc1)C(=O)O)NCCc1ccc2c(c1)OCO2` (stereo not given) the inhibition was 4%. `CCOC(=O)C(=O)Nc1nc(-c2ccccc2)c(CC)s1` gave an inhibition of 3.5%. In the case of `COc1cc(C2C(C(=O)Nc3ccc(F)cc3)=C(C)Nc3nc(CCCO)nn32)cc(OC)c1OC` (stereo not given), the inhibition is reported as 11.1%. `Cc1ccc(N(CC(O)CN2CCCC2)S(=O)(=O)c2ccccc2)cc1` (stereo not given) was tested, and the inhibition was 16.8%. `COc1ccc(C(=O)N2CCc3cc(OC)c(OC)cc3C2c2cccc([N+](=O)[O-])c2)cc1` (stereo not given) was tested, and the inhibition was 53.7% (active). For `CCN(C(=O)CSc1ncn[nH]1)c1cccc2ccccc12`, the inhibition was 63.2% (active). With `Cn1c2c(c(=O)n(C)c1=O)C(c1ccc(O)cc1)Nc1ccccc1O2` (stereo not given) the inhibition was 2%. `O=C(C1CCN(S(=O)(=O)Cc2ccccc2)CC1)N1CCCc2ccccc21` was tested, and the inhibition was 61.9% (active). Work on `COc1ccc(OCC(=O)OCC(=O)Nc2ccc(S(=O)(=O)N3CCCCC3)cc2)cc1` yielded an inhibition of 21.1%. In the case of `COc1ccc(COC(=O)c2n[nH]c3ccccc23)cc1F`, the inhibition is reported as 57.1% (active). `CN(C(=O)CSc1nnnn1-c1ccccc1)C1CCCCC1` was tested, and the inhibition was 71.1% (active). In the case of `O=C(CNCCO)NC12CC3CC(CC(C3)C1)C2`, the inhibition is reported as 0.8%. `Cc1ccc2nc3n(c(=O)c2c1)CCC3` showed an inhibition of -4.2%. Compound `O=C(O)CCC(=O)Nc1ccc(N2CCOCC2)cc1` has an inhibition of -9%. In the case of `Cc1nn(Cc2ccccc2Cl)c(C)c1NC(=O)Cn1nc([N+](=O)[O-])c(Cl)c1C`, the inhibition is reported as 0.1%. With `COC(=O)c1ccc(S(=O)(=O)c2ccc(C(=O)OC)s2)s1` the inhibition was 24.5%. For `C=C(C)Cn1c(C)cc(C)c(S(=O)(=O)c2ccccc2C)c1=O`, the inhibition was 19.6%. In the case of `O=C1NC(c2cc3c(cc2Cl)OCO3)Oc2ccccc21` (stereo not given), the inhibition is reported as 55.5% (active). In the case of `CC(=O)c1cnn(-c2cc(Oc3ccc(F)cc3)ncn2)c1C`, the inhibition is reported as 46.1%. In the case of `CCOC(=O)Cn1c(N)c(C(=O)OC)sc1=S`, the inhibition is reported as 26.8%. `CC(C)C[C@H](NC(=O)NCCc1ccc(Cl)cc1)C(=O)O` showed an inhibition of 2.7%. Compound `COc1ccc(N(CC(=O)NC2CCCCC2)S(=O)(=O)c2c(C)[nH]c(=O)[nH]c2=O)cc1` has an inhibition of 11.3%. For `Cc1cc(OC(=O)c2c(Cl)cccc2Cl)nc(C)n1`, the inhibition was -6.5%. For `O=c1cccc(-c2ccc(Br)cc2)o1`, the inhibition was -9.6%. For `Cc1noc(C)c1COC(=O)c1cc2ccccc2cc1O`, the inhibition was 89.3% (active). Work on `CCCS(=O)(=O)N1CCC(C(=O)NCCCN(C)Cc2ccccc2)CC1` yielded an inhibition of 6.8%. Work on `COC(=O)CN1C(=O)C(O)=C(C(C)=O)C1c1ccc([N+](=O)[O-])cc1` (stereo not given) yielded an inhibition of -14.6%. Compound `c1ccc(CC2CCN(c3nc4ccccc4n4cnnc34)CC2)cc1` has an inhibition of -7.7%. Compound `CCOC(=O)N1CCC(NC(=O)COc2cc(=O)n(C)c3ccccc23)CC1` has an inhibition of -16.3%. In the case of `O=S(=O)(c1cccc(S(=O)(=O)N2CCC(n3nnc4ccccc43)CC2)c1)N1CCCCC1`, the inhibition is reported as 94.7% (active). In the case of `O=C(/C=C/Sc1ncn[nH]1)c1ccc(Cl)cc1`, the inhibition is reported as 38.2%. For `Cc1cc(C)cc(OCc2nnc(SCC(=O)Nc3ccccc3)o2)c1`, the inhibition was 2.4%. `CCOC1CS(=O)(=O)CC1OCC` (stereo not given) was tested, and the inhibition was -10.9%. `c1coc(-c2nc3nc4ccccc4n3nc2-c2ccco2)c1` was tested, and the inhibition was -23.4%. `Cc1c(Br)c([N+](=O)[O-])nn1C(C)C(=O)Nc1nccs1` (stereo not given) showed an inhibition of 37.1%. `Cc1ccc(OCC(=O)Nn2cnc3ccccc32)cc1` showed an inhibition of 17.2%. `O=C(CN1C(=O)CC(c2ccccc2)=Nc2ccccc21)NC1CCCCC1` was tested, and the inhibition was 52.2% (active). `Cc1csc2ncc(C(=O)N(Cc3ccccc3)c3ccccn3)c(=O)n12` was tested, and the inhibition was 0.8%. In the case of `CCOC(=O)c1c(NC(=O)c2cccs2)sc(C)c1C`, the inhibition is reported as -10.4%. For `CSCC[C@H](NC(=O)NCc1cccs1)C(=O)O`, the inhibition was -4.9%. With `CC1CN(Cc2nc3c(c(=O)n(C)c(=O)n3C)n2Cc2cccc(Cl)c2)CC(C)O1` (stereo not given) the inhibition was 35.9%. In the case of `S=C(NCc1cccs1)Nc1ccc(Cl)cc1`, the inhibition is reported as 89.7% (active). In the case of `COc1ccc2c(c1)C(C)=CC(C)(C)N2C(=O)CNCc1ccc2c(c1)OCO2`, the inhibition is reported as 84.8% (active). In the case of `Cc1ccc(N2CCN(S(=O)(=O)N(C)C)CC2)cc1Cl`, the inhibition is reported as 59.1% (active). In the case of `CC(=O)NC1(c2cccc(F)c2)CCN(CC(=O)NC(C)C)CC1`, the inhibition is reported as 3.9%. Compound `Cc1cc(Nc2ccccc2)n(CCC#N)n1` has an inhibition of -5.9%. In the case of `CCC(c1nnnn1Cc1ccco1)N(CCc1ccccc1)Cc1cc2ccc(OC)cc2[nH]c1=O` (stereo not given), the inhibition is reported as 92.2% (active). In the case of `Nc1c(-c2ccc(F)cc2)cnc2ncnn12`, the inhibition is reported as -14%. For `CC1(C)CC(=O)c2sc(N)nc2C1`, the inhibition was 23.6%. `CCNC(=S)N1CCN(C(=O)c2ccco2)CC1` showed an inhibition of 5.5%. In the case of `Cc1cccc(C(=O)Nc2ccc(C(=O)/C=C/c3cccs3)cc2)c1`, the inhibition is reported as -1.9%. Compound `S=c1[nH]nc(-c2ccc(Cl)cc2)n1CC1CCCO1` (stereo not given) has an inhibition of 41.3%. In the case of `O=C1c2oc3ccc(Br)cc3c(=O)c2C(c2cccc(F)c2)N1CCO` (stereo not given), the inhibition is reported as 40.4%. With `Cc1ccc(C(=O)NNC(=O)OC(C)(C)C)c(Cl)c1` the inhibition was 14.6%. Work on `Cc1onc(-c2ccccc2)c1C(=O)N1CCOCC1` yielded an inhibition of 1.4%. For `O=C(Nc1cccc2cccnc12)c1cccc(N2C(=O)CCC2=O)c1`, the inhibition was 22.2%. Compound `COc1ccc(C2SCCN2S(=O)(=O)c2ccccc2)cc1OC` (stereo not given) has an inhibition of 48.2%. `CC(c1ccco1)N(C(=O)COc1ccccc1[N+](=O)[O-])c1ccccn1` (stereo not given) was tested, and the inhibition was 40.5%. Work on `COc1cccc(N2C(=O)CC(N3CCN(S(=O)(=O)c4ccccc4)CC3)C2=O)c1` (stereo not given) yielded an inhibition of 1.5%. For `CCCc1nc2sc3c(c2c(=O)n1NC(=O)CCCl)CCCC3`, the inhibition was 88.5% (active). `Cc1nn(C)c(Oc2ccc(Cl)cc2)c1C=O` showed an inhibition of 27.7%. Compound `COC(=O)c1c(CCl)noc1C(=O)NC(C)C` has an inhibition of 10.5%. In the case of `CC(=O)Nc1cccc2c1[n+]([O-])c(C)c(C)[n+]2[O-]`, the inhibition is reported as 5%. `CCOC(=O)N1CCN(C(=O)COc2ccc(Br)cc2)CC1` was tested, and the inhibition was 59.1% (active). In the case of `CC(C)Cc1cc(C(=O)Nc2cc(Br)ccc2O)no1`, the inhibition is reported as -2.9%. With `Cc1nn(C(=O)c2ccoc2C)c(N)c1-c1ccccc1` the inhibition was 29.7%. `COc1ccc(NC2CC(=O)N(C)C2=O)cc1` (stereo not given) gave an inhibition of -10.3%. In the case of `Cn1c(=NC(=O)CSCC(=O)N2CCOCC2)sc2ccccc21`, the inhibition is reported as 46.6%. Compound `CCN(CC)c1ccc(C2C3CCCCC3(O)CCN2CC(=O)Nc2ccccc2)cc1` (stereo not given) has an inhibition of 21.9%. Work on `CCn1nnc(NC(=O)c2c(OC)cccc2OC)n1` yielded an inhibition of -17.4%. Work on `CC(Oc1ccc(F)cc1F)C(=O)/C=C/N(C)C` (stereo not given) yielded an inhibition of -6.9%. `Cc1ccc(C(=O)N/C(=C/C=C/c2ccccc2)C(=O)NCc2ccco2)cc1` was tested, and the inhibition was 50.8% (active). Compound `CCn1c(COc2cccc(OC)c2)nnc1SCC(=O)N1CCOCC1` has an inhibition of 9.6%. Work on `COc1cc(/C=N\NC(=O)CNC(=O)c2cccc([N+](=O)[O-])c2)ccc1O` yielded an inhibition of 23%. With `Clc1ccc(CSc2nnc(/C=C/c3ccccc3)o2)c(Cl)c1` the inhibition was 1.6%. `COCCNC(=O)c1snc2ccc(Cl)cc12` was tested, and the inhibition was -5.7%. For `Cc1ccc(S(=O)(=O)Nc2nc(C)cc(-n3nc(C)cc3C)n2)cc1`, the inhibition was 22%. Work on `CC(Cc1cccs1)NC(=O)NC1CCCCC1` (stereo not given) yielded an inhibition of 21%. In the case of `Cn1c(NN)nc2sc3c(c2c1=O)CCC3`, the inhibition is reported as 78.4% (active). `CC1=NN(C(C)C)C(=O)C1` showed an inhibition of -6.9%. `Cc1cc(C(=O)N2CCN(c3ccccn3)CC2)c(C)o1` was tested, and the inhibition was 56.8% (active). For `O=C(O)COc1nsnc1N1CCOCC1`, the inhibition was -5.8%. In the case of `O=C(NC1CCCCC1)C1CC(=O)N(CCc2ccccc2)C1` (stereo not given), the inhibition is reported as -5.3%. In the case of `Cc1ccc(-c2cnc(NC(=O)CCC(=O)N(C)Cc3ccccc3)n2C)cc1`, the inhibition is reported as 1%. Compound `CC1=CC(C)(C)N(C(=O)CSc2nnc(-c3ccccc3)o2)c2ccc(C)cc21` has an inhibition of 25.2%. With `Nc1ccc(SCCN2C(=O)c3ccccc3C2=O)cc1` the inhibition was 94.6% (active). Work on `O=C(COC(=O)CCC(=O)c1cccs1)NCc1ccco1` yielded an inhibition of 5.2%. For `CC(=O)NC(C)(C)C1CC=C(C)/C(=N\O)C1` (stereo not given), the inhibition was 2.5%. Work on `CCOc1c(N2CCCCC2)c(=O)c1=O` yielded an inhibition of -3.9%. With `Cc1cc(C)nc(SCc2nnc(SCC(=O)OC3CCCCC3)o2)n1` the inhibition was 32.2%. For `O=[N+]([O-])c1ccc(NCCCN2CCOCC2)c(Cl)c1`, the inhibition was 52% (active).
